In all, about 13,000 compounds went through this assay and about 3,200 (25%) showed an effect of 50% or more. The list shows a part of the results.

The subject of this assay is P. falciparum stage V gametocytes. Also on record: BacTiter-Glo ATP luminescence viability of purified stage V gametocytes in 384-well plates, per cent inhibition versus DMSO. Particulars: 48 h, 5 µM; inhibitor.
The % Inhibition is the change of the read-out against control, counted positive when it falls. Take `Cc1cccc2nc(-c3cccc(-c4cccc(NC(=O)NC5CC5c5ccccc5)c4)c3)[nH]c12` (centres unmarked) [TCMDC-133254]: the “% Inhibition” value was -21.78%.

Turning to `O=C(Nc1cccc(Cl)c1Cl)N[C@H]1CCN(CCCCCNC(=O)C2CC2c2ccc(Cl)c(Cl)c2)C1` (stereo partly drawn) [TCMDC-136267], the “% Inhibition” value was determined as -46.93%.

Turning to `COc1ccc2[nH]cc(C3=CCN(CC4CC4C(=O)c4ccccc4)CC3)c2n1` (stereo not drawn) [TCMDC-136871], the “% Inhibition” value was -1.485%.

As for `CCC(=O)Nc1nnc(Cc2ccc(OC)c(OC)c2)s1` [TCMDC-125741], the “% Inhibition” value is given as -62.68%.

Regarding `COCCN1CCC(CN(C)CC(C)(C)c2nc(-c3ccc(Cl)c(O)c3)c(-c3ccncc3)[nH]2)CC1` [TCMDC-140899], the “% Inhibition” value was -71.13%.

For `CC(C)c1sc(N2CCN(C)CC2)nc1C(=O)Nc1ccc(F)cc1C(F)(F)F` [TCMDC-134300], the “% Inhibition” value is 32.87%.

Turning to `C[C@H](Nc1nc(C(Oc2ccccc2)c2ccccc2)nc2[nH]ncc12)c1ccccc1` (some centres unmarked) [TCMDC-136553], the “% Inhibition” value is reported as 53.92%.

Take `O=C(C=Cc1ccc(F)cc1)N1CCN(S(=O)(=O)c2ccc(Cl)cc2)CC1` [TCMDC-125028]: the “% Inhibition” value came to 63.42%.

For the molecule `Cc1cc(NCCc2cccc(F)c2)nc(/N=C(\N)Nc2cccc(C(F)(F)F)c2)n1` [TCMDC-138508], the “% Inhibition” value was 57.1%.

On to `CCCCC(=O)Nc1nonc1-c1ccc(OCC)c(OCC)c1` [TCMDC-125071], for which the “% Inhibition” value was 74.8%.

As to `CC(C)c1ccc(N(CC(=O)N/N=C/c2ccc(C(F)(F)F)cc2)S(=O)(=O)c2ccc(C(F)(F)F)cc2)cc1` [TCMDC-135354], the “% Inhibition” value stood at 13.17%.

With `CCOC(=O)NOC(C(=O)O)c1ccccc1` (centres unmarked) [TCMDC-131406], the “% Inhibition” value is -4.765%.

Consider `CCCNCc1ccc(-c2ccc(CN(C(=O)c3nn(-c4ccccc4)nc3C)C3CCOCC3)cc2)nc1` [TCMDC-141547], for which the “% Inhibition” value is on record as 9.201%.

Regarding `CC(C)(Oc1c(C2CCN(CCCCNC(=O)c3ccc(-c4ccc(Cl)cc4)cc3)CC2)ccc2c1CCCC2)C(N)=O` [TCMDC-134939], the “% Inhibition” value was -3.044%.

For the molecule `COc1ccccc1N1CCN(C(C(=O)NCc2cccc(F)c2)c2ccc(C)cc2)CC1` (centres unmarked) [TCMDC-135502], the “% Inhibition” value is reported as 14.65%.

Consider `COc1cccc2cc(C(=O)N[C@@H](CC(C)C)C(=O)N[C@H](/C=N/N3C(=O)CN(Cc4ccccc4)C3=O)CCc3ccccc3)oc12` [TCMDC-136198], for which the “% Inhibition” value worked out at -10.77%.

As to `CN1CCN(c2cc(-c3ccncc3)nc(-c3cccnc3)n2)CC1` [TCMDC-125596], the “% Inhibition” value is on record as 38.53%.

Turning to `COc1ccc(Cl)cc1NC(=O)C(C)N1CCN(S(=O)(=O)c2ccccc2F)CC1` (centres unmarked) [TCMDC-123567], the “% Inhibition” value is listed as -51.26%.

Turning to `CCN(CC)CC(O)Cc1c2ccc([N+](=O)[O-])cc2nc2cc(OC)c(OC)cc12` (stereo not drawn) [TCMDC-138126], the “% Inhibition” value was 37.45%.

As for `CC1CCN(CC[C@H]2CCCN2S(=O)(=O)c2cccc(NC(=O)c3cc4ccccc4s3)c2)CC1` [TCMDC-141077], the “% Inhibition” value came to -68%.

With `COc1ccc(CNCc2ccc(F)cc2)cc1-c1ccc(S(=O)(=O)NCCN2CCCC2)s1` [TCMDC-132297], the “% Inhibition” value is on record as 108.7%.

Consider `Cc1cc2c(cc1C(F)(F)F)N(C(=O)Nc1cc(C(=O)NCCN(C)C)cc(C(F)(F)F)c1)CC2` [TCMDC-139884], for which the “% Inhibition” value amounted to 20.84%.

Regarding `CNC(=O)Cc1ccc(C(=O)Nc2cccc(-c3csc(-c4nc5ccccc5[nH]4)c3)c2)cc1` [TCMDC-132395], the “% Inhibition” value was found to be -10.74%.

For `CC[C@H](NC(=O)c1c(CCCN2CCN(c3ccccc3)CC2)c(-c2ccccc2)nc2cc(O)ccc12)c1ccccc1` [TCMDC-139302], the “% Inhibition” value is recorded as 9.444%.

As to `Cc1nc(-c2ccc(-c3ccc(NC(=O)c4coc5ccc(N6CC(C)N(C)C(C)C6)cc45)cc3)c(C)c2)no1` (stereo not drawn) [TCMDC-141233], the “% Inhibition” value turned out to be 92.65%.

As to `Cc1cccc2nc(-c3ccc(-c4ccc(CN5CCC(CO)CC5)cc4)s3)[nH]c12.O=C(O)C(F)(F)F` [TCMDC-133128], the “% Inhibition” value is -12.48%.

Regarding `O=C(N[C@@H](Cc1ccccc1)C(=O)NC1CCCCC1)c1ccc(O)c(-c2cccc(C(F)(F)F)c2)c1` [TCMDC-140809], the “% Inhibition” value was determined as 50.49%.

Regarding `OC1CCC(Nc2ccc3ncc(-c4ccc5ccccc5c4)n3n2)CC1` (stereo not drawn) [TCMDC-136691], the “% Inhibition” value is 25.44%.

Take `CCc1ccc(NC(=O)c2cccc(CN3CCCN(Cc4ccc(OC)cc4)CC3)c2)cc1` [TCMDC-135990]: the “% Inhibition” value is reported as -23.52%.

Take `CC(C)CCNC(=N)Nc1ccc(OCCCOc2ccc(NC(=N)NCCC(C)C)cc2)cc1` [TCMDC-137615]: the “% Inhibition” value turned out to be 100.2%.

Consider `COC(=O)C(NC(=O)NC1CCN(c2ccnc(Nc3ccc(F)cc3)n2)C1)c1ccccc1` (centres unmarked) [TCMDC-133595], for which the “% Inhibition” value was found to be 4.499%.

Regarding `COc1ccc(Nc2nc(NCc3cccc(NS(C)(=O)=O)c3)cc(-c3ccc(OC)cc3)n2)cc1` [TCMDC-133457], the “% Inhibition” value is listed as -11.45%.

For `COC(=O)C(NC(=O)c1ccc(-c2ccc(-c3nc4ccccc4[nH]3)s2)cc1)c1ccc(O)cc1` (stereo not drawn) [TCMDC-132371], the “% Inhibition” value is reported as -16.97%.

For `O=C(N[C@H]1CCN(Cc2ccc(OCCCN3CCCCC3)cc2)C1)c1ccc(Cl)c(Cl)c1` [TCMDC-141772], the “% Inhibition” value is reported as 60%.

For `Cc1ccc2nc3ccccc3c(NCCN3CCN(C)CC3)c2c1` [TCMDC-138018], the “% Inhibition” value turned out to be 95.43%.

On to `Cc1nc(N)nc(N)c1-c1ccc(Br)c([N+](=O)[O-])c1` [TCMDC-138071], for which the “% Inhibition” value is recorded as 1.652%.

Regarding `CC1(C)[C@H]2CC[C@@H](CNc3nc(NCCc4cnc[nH]4)nc(Nc4ccc(Oc5ccccc5)cc4)n3)[C@@H]1C2` [TCMDC-139744], the “% Inhibition” value was -37.07%.

On to `CC(C)(C)c1ccc(NC(=O)c2cccc(CN3CCCN(Cc4cccc(C#N)c4)CC3)c2)cc1` [TCMDC-135981], for which the “% Inhibition” value is listed as -19.29%.

On to `Cc1ccc(Oc2ccc(NC(=O)CNc3ccccc3N3CCCC3=O)cc2)cc1` [TCMDC-125245], for which the “% Inhibition” value is listed as -23.96%.

On to `COc1ccc(-c2csc3ncnc(Cl)c23)cc1OC` [TCMDC-125316], for which the “% Inhibition” value is reported as 38.88%.

As for `COc1cc2nccc(Nc3ccc(Oc4ccccc4)cc3)c2cc1OC.Cl` [TCMDC-131917], the “% Inhibition” value is listed as -23.95%.

For `CC(C)CC(NC(=O)c1cc2ccccc2s1)C(=O)N1CCCCCC1c1ccc(C(C)(C)C)cc1` (stereo not drawn) [TCMDC-136337], the “% Inhibition” value is given as 63.43%.

Consider `O=C(c1cc2nc3c(c(C(F)(F)F)n2n1)CCc1ccccc1-3)N1CCN2CCCC2C1` (stereo not drawn) [TCMDC-123850], for which the “% Inhibition” value is 0.1952%.

On to `COc1ccc2nccc([C@@H](O)CN3CCC(NCC4COc5ccccc5O4)CC3)c2c1` (some centres unmarked) [TCMDC-140733], for which the “% Inhibition” value was 86.29%.

Consider `CC1CCC(NC(=O)c2nn(-c3ccc(Cl)cc3)c(=O)c3ccccc23)CC1` (centres unmarked) [TCMDC-124775], for which the “% Inhibition” value is reported as -0.9327%.

Consider `Nc1ncc(-c2ccc3nccc(-c4ccncc4)c3c2)cc1S(=O)(=O)N1CCCCC1` [TCMDC-134265], for which the “% Inhibition” value is 97.23%.

With `CCCCCCCN1CCC(CC(=O)Nc2ccnc3ccc(OC)cc23)CC1` [TCMDC-139181], the “% Inhibition” value came out at 71.31%.

As to `COc1ccc2nccc([C@@H](O)CN3CCC(NCc4nc5cc(F)ccc5o4)CC3)c2c1` [TCMDC-140783], the “% Inhibition” value is -5.365%.

Take `CCN(CC)C(=O)C1CCCN(c2cc(C)nc(Nc3ccc(Cl)cc3)n2)C1` (stereo not drawn) [TCMDC-132204]: the “% Inhibition” value worked out at -2.665%.

In the case of `CN1CCCc2cc(NC(=O)C=Cc3ccc(-c4ccc(F)cc4F)o3)ccc2C1` [TCMDC-134051], the “% Inhibition” value was 105.5%.

As to `COc1ccc(N(C)Cc2cnc3nc(N)nc(N)c3n2)cc1` [TCMDC-137682], the “% Inhibition” value is 5.189%.

For `O=C(Nc1cccc(C(F)(F)F)c1)N1CCOC(CCN2CCC(c3ccccc3)CC2)(c2ccc(Cl)c(Cl)c2)C1` (centres unmarked) [TCMDC-135345], the “% Inhibition” value is reported as -74.75%.

Turning to `COc1cc(CNC[C@@H](O)[C@H](Cc2ccccc2)NC(=O)c2cc(OC(C)C)cc(N3CCCCS3(=O)=O)c2)cc(OC)c1` [TCMDC-134525], the “% Inhibition” value came to 23.04%.

For the molecule `Nc1nc(N)c2cc(NS(=O)(=O)c3ccc(-c4ccccc4)cc3)ccc2n1` [TCMDC-135430], the “% Inhibition” value is on record as 5.991%.

With `Cc1noc(C)c1-c1ccc2c(Nc3nccc4ccccc34)c(C(N)=O)cnc2c1` [TCMDC-136456], the “% Inhibition” value was found to be 97%.

With `Cc1c(C)n(Cc2ccccc2)c2ncnc(OC3CCN(CC(=O)NCC4CC4)CC3)c12` [TCMDC-125326], the “% Inhibition” value stood at -12.47%.

For `Cc1cccc2[nH]c(-c3ccc(-c4ccc(CN5CCN(C6CCN(C)CC6)CC5)cc4)cc3)nc12` [TCMDC-133865], the “% Inhibition” value is recorded as 83.09%.

With `Cc1ccc(O)cc1Nc1ccnc2cc(-c3csc(CNCCN4CCOCC4)n3)ccc12` [TCMDC-138457], the “% Inhibition” value is listed as 16.99%.

Consider `O=S(=O)(NCCN1CCCC1)c1ccc(-c2ccc(CNCc3ccsc3)cc2)s1` [TCMDC-132285], for which the “% Inhibition” value was 78.64%.

Consider `COCCn1c(C)nc2ccccc2c1=O` [TCMDC-124916], for which the “% Inhibition” value is -2.427%.

In the case of `CO/C(=C\C=C\c1cc2cc(Cl)c(Cl)cc2[nH]1)C(=O)Nc1ccc(NCCN(C)C)nc1` [TCMDC-139073], the “% Inhibition” value is -22.07%.

Regarding `CC(C)Oc1ccc2c(c1)OC(c1ccccc1)(C(F)(F)F)NC2=O` (centres unmarked) [TCMDC-123633], the “% Inhibition” value is 28.56%.

Regarding `CCCCCCNC(=O)C1Cc2c([nH]c3ccccc23)C2(CCN(CCc3ccccc3)CC2)N1` (stereo not drawn) [TCMDC-141085], the “% Inhibition” value was -57.94%.

Take `Cc1ccc(F)c(CN2CCC(N3CC(c4ccccc4)(c4ccccc4)OC3=O)CC2)c1Cl` [TCMDC-136067]: the “% Inhibition” value was -42.69%.

Consider `COc1cccc(NC(=O)c2ccc(NCCCN3CCC(C)CC3)c([N+](=O)[O-])c2)c1` [TCMDC-125690], for which the “% Inhibition” value was determined as 0.09701%.

For the molecule `Cc1ccc(CN2CCCN(Cc3cccc(NC(=O)c4cc5ccccc5s4)c3)CC2)cc1C` [TCMDC-141879], the “% Inhibition” value is 80.31%.

For `Cc1c(OC(C)C)nc2ccccc2c1C(=O)N[C@H](c1cccc(F)c1)C1CC1` [TCMDC-135994], the “% Inhibition” value came to -18.71%.

Regarding `O=C(Cc1cc(=O)oc2cc(O)ccc12)NC1CCC(CN2CCC(c3c[nH]c4ccccc34)CC2)CC1` (stereo not drawn) [TCMDC-139882], the “% Inhibition” value is -52.99%.

In the case of `Cn1nc(C(=O)N2CCC(c3[nH]ncc3Cc3ccccc3)CC2)c2ccccc2c1=O` [TCMDC-124642], the “% Inhibition” value was 16.79%.

With `Cc1[nH]c(C)c(-c2ccc(-c3ccc(F)cc3)nc2)c(=O)c1Br` [TCMDC-135925], the “% Inhibition” value came out at 64.89%.

Consider `COc1cc2ncnc(Nc3ccc(OCc4ccccc4)c(C(F)(F)F)c3)c2cc1OC` [TCMDC-131921], for which the “% Inhibition” value is 4.607%.

As to `CCCCCC(C)C(C)c1cc(O)c2c(c1)OC(C)(C)CC2(O)c1ccnn1C` (centres unmarked) [TCMDC-131795], the “% Inhibition” value is -1.098%.

Take `CC(C)Nc1cc(C(=O)N[C@@H](Cc2ccccc2)[C@H](O)CNCc2cccc(C(F)(F)F)c2)c(F)c(N2CCCCS2(=O)=O)c1` [TCMDC-135538]: the “% Inhibition” value came out at 3.895%.

Consider `O=C(O)c1ccc2c(c1)N(C(=O)CNCc1ccc(F)cc1)CC(=O)N2CCCc1ccccc1` [TCMDC-140379], for which the “% Inhibition” value is -9.998%.

These data come from PMC4552634, “A New Set of Chemical Starting Points with Plasmodium falciparum Transmission-Blocking Potential for Antimalarial Drug Discovery” (PLoS ONE, 2015).
